# Several values for one entry are separate records, joined by “and”; a condition that tells them apart may be missing. Equal entries are not always repeated. Among all 20,000 compounds or so, about 25 (0.1%) were called active. No stated cut-off is given here; in the data, active means % bound below about 75%; inactive means the rest. This excerpt belongs to a sample that is enriched for actives.
# Biological target: Nucleoprotein (Rift valley fever virus (strain ZH-548 M12)) (UniProt P21700)
# Assay: inhibitors of RVFV nucleoprotein–RNA binding, primary screen, biochemical, fluorescence polarization (AID 651828)
# Details: RVFV N-RNA binding, stronger effect = lower value, concentration not given here
# Chain of Nucleoprotein (Rift valley fever virus (strain ZH-548 M12)) (P21700 whole entry, looked up): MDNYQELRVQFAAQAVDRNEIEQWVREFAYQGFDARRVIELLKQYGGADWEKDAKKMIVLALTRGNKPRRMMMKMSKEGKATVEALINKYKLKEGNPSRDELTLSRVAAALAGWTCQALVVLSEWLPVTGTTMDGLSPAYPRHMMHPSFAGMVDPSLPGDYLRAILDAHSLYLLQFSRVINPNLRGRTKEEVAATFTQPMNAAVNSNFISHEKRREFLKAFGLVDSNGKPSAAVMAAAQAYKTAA
row,Compound,% bound
1,COc1ccccc1C(c1c(C)[nH][nH]c1=O)C(C#N)C#N (centres undefined),95.8% (inactive)
2,CCN(CC)C(=O)/C=C/c1cccc2ccccc12,101% (inactive)
3,O=C(NCCc1ccccc1)Nc1ccccc1,108% (inactive)
4,CC1CCCCN1S(=O)(=O)CCNC(=O)c1ccccc1 (centres undefined),89.1% (inactive)
5,CC(C)Sc1nnc(NC(=O)C(C)(C)C)s1,96.3% (inactive)
6,CC(C)(O)C(/C=C/c1ccccc1)=N/NC(N)=O,96.4% (inactive)
7,CC(C)NC(=O)C(C)Oc1ccc(S(N)(=O)=O)cc1 (centres undefined),96.3% (inactive)
8,CP(=O)(O)CN1CCN(CP(C)(=O)O)CC1,93% (inactive)
9,Cc1cc(C(=O)Nc2ccc(C(=O)N3CCOCC3)cc2)cs1,88.4% (inactive)
10,C/C(=N/NC(=O)c1ccoc1C)c1ccc(NC(=O)c2ccco2)cc1,91.1% (inactive)
11,COC(=O)c1ccc(CN2CCCC(C)C2)cc1 (centres undefined),100% (inactive)
12,CC(C)(C)c1ccc(CSc2nc3c(c(=O)[nH]2)CCC3)cc1,91% (inactive)
13,CCN1CCN(C(c2cccnc2)c2c(NC(C)=O)sc3c2CCCC3)CC1 (centres undefined),109% (inactive)
14,O=C(CC1SC(=NC2CC3C=CC2C3)NC1=O)Nc1ccc(Cl)cc1 (centres undefined),89.9% (inactive)
15,C[C@H](N[C@@H](CCc1ccccc1)C(=O)O)C(=O)N1Cc2ccccc2C[C@H]1C(=O)O,100% (inactive)
16,COc1ccc(CCC(=O)NCC#N)cc1,86.2% (inactive)
17,O=c1[nH][nH]c(=O)n1/N=C/C=C\c1ccccc1,101% (inactive)
18,Cc1c(Cl)cccc1NC(=O)CCn1cnc2ccccc2c1=O,81.8% (inactive)
19,c1ccc2c(c1)CC(Nc1ccc3cn[nH]c3c1)C2,84.9% (inactive)
20,O=C(CS(=O)(=O)c1ccccc1)Nc1ccccc1O,95.9% (inactive)
21,COc1ccc(NC(=O)COc2cccc3c2CCN(C)C3=O)cc1,90.3% (inactive)
22,CC(C)N1C(=O)CNC1=S,98% (inactive)
23,O=c1cc(-c2ccccc2)nc(SCc2ccccn2)[nH]1,93.4% (inactive)
24,CC1(C)C(=O)C2(C(=O)Nc3cccc(C(F)(F)F)c3)CCC1C2 (centres undefined),98.6% (inactive)

row,Compound,% bound
1,CN(C)C(=O)c1cc(Br)ccc1Cl,99.9% (inactive)
2,O=C1c2ccc(-c3nc4ccccc4c(=O)o3)cc2C(=O)N1c1ccc2c(c1)OCO2,90% (inactive)
3,COC(=O)Nc1ccc(S(=O)(=O)Nc2cc(OC)nc(OC)n2)cc1,95.6% (inactive)
4,Cc1nc(N)sc1-c1ccnc(Nc2cccc([N+](=O)[O-])c2)n1,104% (inactive)
5,CCNC(=O)N1c2ccccc2Sc2ccccc21,93.8% (inactive)
6,O=C(CCN1C(=O)c2ccccc2C1=O)Oc1c(-c2ccco2)oc2ccccc2c1=O,95% (inactive)
7,CCC(=O)N=c1sc2cc(Br)ccc2n1CCOC,101% (inactive)
8,O=C(OCCO)c1cc(Cl)c(C(=O)OCCO)cc1Cl,104% (inactive)
9,C=CCn1c(O)c(N=N)c2ccccc21,97.3% (inactive)
10,CSc1sc(C(=O)NC(=O)NCc2cccnc2)c(C)c1-c1ccon1,93.2% (inactive)
11,COc1c(C(=O)O/N=C(\N)c2cccs2)csc1Cl,95.1% (inactive)
12,CC(C)Nc1ncccn1,104% (inactive)
13,O=C(NCCSCc1ccco1)C1CCC1,98.2% (inactive)
14,CN1CCC(N(C)C(=O)Nc2c[nH]c3ccccc23)CC1,96.9% (inactive)
15,O=C(CCC(=O)c1ccccc1)c1ccccc1,93.9% (inactive)
16,O=C(CC1CCCC1)NCc1cn2ccsc2n1,97.9% (inactive)
17,CCc1ccc2[nH]c(=O)c(Cc3ccccc3)c(O)c2c1,98.2% (inactive)
18,CCOC(=O)c1cn[nH]c1NC(=S)Nc1ccccc1,98.6% (inactive)
19,COc1ccc(OCC(=O)Nc2ccc(CN3CCOCC3)cc2)cc1,87.6% (inactive)
20,O=C(OCCN1C(=O)c2ccccc2C1=O)Oc1ccccc1,93.9% (inactive)
21,COC(=O)c1sc(-c2cccs2)cc1NS(=O)(=O)c1cn(C)cn1,98.3% (inactive)
22,Cc1ccc(C(=O)c2sc3[nH]c(=O)c(C(=O)O)cc3c2N)cc1,97.7% (inactive)
23,COc1ccc(-c2nc3c(c(=O)c4ccccc4n3C)c(=O)n2Cc2ccco2)cc1,95.8% (inactive)
24,COC(=O)C1CC2=CC(=O)CCC2(C)C2C(O)CC3(C)C(CCC34CCC(=O)O4)C12 (centres undefined),103% (inactive)

row,Compound,% bound
1,COc1ccc(-c2cc(-c3nnc(N)o3)no2)cc1OC,92.5% (inactive)
2,O=C(Nc1ccc(C(=O)N2CCCc3ccccc32)cc1)c1ccco1,95.2% (inactive)
3,CN(C)NS(=O)(=O)C1CCS(=O)(=O)C1 (centres undefined),93% (inactive)
4,C=CCN(CC=C)C(=O)c1ccc(N2C(=O)CCC2=O)cc1,95.1% (inactive)
5,O=C(CSc1ccc(-c2ccccc2)nn1)NCC1CCCO1 (centres undefined),91.3% (inactive)
6,CCN(CC)C(=O)N1CC(C)CC(C)C1 (centres undefined),95.2% (inactive)
7,N#Cc1cccc2c1-c1ccccc1C2,96% (inactive)
8,COc1ccc(N2CC(NC(=O)NCC3CCCO3)CC2=O)cc1OC (centres undefined),110% (inactive)
9,CC12CN3CC(C)(CN(C1)C31C(=O)Nc3ccccc31)C2O (centres undefined),103% (inactive)
10,COc1cccc(CNc2ccc3c(c2)ncn3C)c1,107% (inactive)
11,CN(C)c1ccc(/C=C2\SC(=Nc3ccccc3)N(CCO)C2=O)cc1,92.8% (inactive)
12,CNC(=S)N/N=C/c1cccnc1,96.3% (inactive)
13,O=C(Nc1cccc(Nc2nccc(Nc3cccc(C(F)(F)F)c3)n2)c1)C1CC1,112% (inactive) and 103% (inactive)
14,CN(C)S(=O)(=O)c1ccc(C(=O)Nc2nnc(C3CC3)o2)cc1,107% (inactive)
15,COc1ccc(-c2cc(-c3cccs3)n(-c3nc(C)cc(=O)[nH]3)n2)cc1,109% (inactive)
16,COC(=O)CSc1nnc2c3ccccc3n(CCc3ccccc3)c2n1,104% (inactive)
17,O=C(Nc1ccccn1)c1cc2c(s1)CCCC2,94.3% (inactive)
18,CSC(=S)Nc1ccc(C)cc1,92% (inactive)
19,CNC(C)c1ccc(OC)c(OC)c1 (centres undefined),91% (inactive)
20,CN(C(=O)c1cc2cccnc2n(C)c1=O)c1ccccc1,93.7% (inactive)
21,Cc1cccc(NC(=O)c2ccccc2-c2nc(-c3ccccc3)no2)c1,89.8% (inactive)
22,CCC(=O)NC1(C(F)(F)F)C(=O)NC(C)=C1C(=O)OC (centres undefined),97% (inactive)
23,Cc1nc(NNC(=O)c2ccccc2)cc(-c2ccccc2)n1,91.7% (inactive)
24,COc1ccc(CCNC(N)=O)cc1OC,94.3% (inactive)

row,Compound,% bound
1,COCC(C)N=CC1=C(O)CC(C)(C)CC1=O (centres undefined),94.3% (inactive)
2,O=c1[nH]c(NCCCN2CCOCC2)nnc1-c1ccccc1,93.9% (inactive)
3,COc1cccc(-c2ccc(=O)n(CC(=O)NCc3ccccc3)n2)c1,85% (inactive)
4,O=C(CCc1ccccc1)NNc1ccc(F)cc1,104% (inactive)
5,CC1(C)C/C(=N/O)c2ccoc2C1,97.9% (inactive)
6,O=C1c2ccccc2C(=O)N1CCc1nn[nH]n1,93.6% (inactive)
7,Cc1[nH]c2ccccc2c1SCC(=O)Nc1nccs1,108% (inactive)
8,CN1CCN(C(=O)c2ccccc2NC(=O)c2ccc(Cl)cc2)CC1,100% (inactive)
9,CC(c1ccccc1)n1c(SCc2nc(-c3ccc(C(C)(C)C)cc3)no2)n[nH]c1=O (centres undefined),95.1% (inactive)
10,O=C(C1CCCN(S(=O)(=O)c2ccccc2)C1)N1CCN(c2ccc(F)cc2)CC1 (centres undefined),102% (inactive)
11,CCOc1ccc(C(=O)Nc2cccc(-c3ccc4nncn4n3)c2)cc1,107% (inactive)
12,O=C(CC12CC3CC(CC(C3)C1)C2)Nc1ccc(N2CCN(C(=O)c3ccco3)CC2)cc1,89.8% (inactive)
13,O=C(Nc1ccccc1)C1CCCN(S(=O)(=O)c2ccccc2)C1 (centres undefined),98.9% (inactive)
14,Cc1[nH]nc2c1C1C(C2)C1(C)C (centres undefined),96.4% (inactive)
15,Cc1nc2cc3nc(-c4cccs4)cnc3cc2n1C,115% (inactive)
16,COc1cc(C2c3c(oc4ccccc4c3=O)C(=O)N2CCCOC(C)C)cc(Br)c1O (centres undefined),97.6% (inactive)
17,COc1ccc(C(=O)c2cnc3ccccn23)cc1Cl,96.7% (inactive)
18,O=C1C=C(Nc2ccccc2)C(=O)N1Cc1ccccc1,102% (inactive)
19,N#Cc1c(NC(=S)NC(=O)c2ccco2)sc2c1CCCC2,97.3% (inactive)
20,CC(C)CCn1c(CO)cnc1S(=O)(=O)C(C)C,86.9% (inactive)
21,COc1ccc2oc(=O)c(S(=O)(=O)c3ccccc3)cc2c1,85% (inactive)
22,CC12CCC(O)CC1=CCC1C2CCC2(C)/C(=N/N)CCC12 (centres undefined),94% (inactive)

# From PubChem BioAssay AID651828 (ICCB-Longwood Screening Facility, Harvard Medical School, 2012)
